In PubChem BioAssay one finds z-score and composite z-score data, which are given here for nine compounds.

Active and inactive are the calls of the source. Unless noted, how the calls were made is not given here.

Test [1] in a line: compound effects on lung adenocarcinoma cell viability – A549, calcein-AM fluorescence, 48 h, basal, profiling panel (AID 1162). Further: test concentration not given here. The settings on record: higher = more signal.
Test [2] can be described thus: compound effects on differentiated 3T3-L1 adipocyte viability – cell-based, 3T3-L1 adipocytes, calcein-AM fluorescence, 48 h, basal, profiling panel (AID 1163). Further: test concentration not given here. The settings on record: 3T3-L1 adipocytes viability, higher = more signal.
A short description of test [3]: compound effects on hepatocellular carcinoma cell viability – HepG2, calcein-AM fluorescence, 48 h, basal, profiling panel (AID 1164). Further: test concentration not given here. To be noted: higher = more signal.
The nature of test [4]: compound effects on multiple myeloma cell viability – MM1S, calcein-AM fluorescence, 48 h, basal, profiling panel (AID 1165).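 Further: viability of MM1S multiple myeloma cells under basal unstimulated conditions; test concentration not given here.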 The settings on record: higher = more signal.
The nature of test [5]: calcein-AM signal in unstimulated myeloma cells – cell-based, calcein-AM fluorescence, 48 h, PK04 Diversity Set, profiling panel (AID 1166).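 Further: cells grown under basal conditions without added stimulus; test concentration not given here.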 To be noted: RPMI8226 myeloma viability, higher = more signal.
Test [6] can be described thus: JC-1 mitochondrial signal, unstimulated HepG2 cells – cell-based, JC-1 fluorescence, 24 h, 100 nL compound, profiling panel (AID 1167). Further: test concentration not given here. The settings on record: HepG2 mitochondrial potential, higher = more signal.
A short description of test [7]: JC-1 mitochondrial signal, unstimulated adipocytes – cell-based, JC-1 fluorescence, 3T3-L1 adipocytes, 24 h, 100 nL compound, profiling panel (AID 1168). Further: test concentration not given here. To be noted: JC-1 mitochondrial fluorescence, higher = more signal, called active from +8 up or from −8 down.
Test [8] in a line: JC-1 mitochondrial signal, unstimulated myeloma cells – cell-based, JC-1 fluorescence, RPMI8226, 24 h, 100 nL compound, profiling panel (AID 1169). Further: test concentration not given here. The settings on record: JC-1 mitochondrial potential fluorescence, higher = more signal.
Test [9] can be described thus: JC-1 mitochondrial signal, unstimulated MM1S myeloma – cell-based, JC-1 fluorescence, 24 h, 100 nL compound, profiling panel (AID 1170). Further: test concentration not given here. The settings on record: MM1S mitochondrial potential, higher = more signal.
A short description of test [10]: resazurin metabolic signal in A549 cells – cell-based, resazurin fluorescence, 24 h, PK04 Diversity Set, profiling panel (AID 1171). Further: test concentration not given here. To be noted: A549 viability, higher = more signal, called active from +8 up or from −8 down. (In general: Alamar Blue is a resazurin reagent that responds to reducing activity.)
Test [11] is described as follows: resazurin metabolic signal in HepG2 cells – cell-based, resazurin fluorescence, 24 h, PK04 Diversity Set, profiling panel (AID 1172). Further: test concentration not given here. To be noted: HepG2 viability, higher = more signal.
A short description of test [12]: budding yeast growth changes without added modifier – OD600, strain BY4716, 24 h, basal condition, primary screen (AID 1173). The settings on record: S. cerevisiae BY4716 growth, OD600, 24 h; higher = more signal, called active from +8 up or from −8 down.
A short description of test [13]: viability profiling in MM1S myeloma cells – cell-based, resazurin fluorescence, basal, 24 h, PK04 Diversity Set, profiling panel (AID 1174). Further: test concentration not given here. To be noted: higher = more signal, called active from +8 up or from −8 down.
In test [14] the target is Dihydroorotate dehydrogenase (quinone), mitochondrial (Plasmodium falciparum (isolate 3D7)) (UniProt Q08210). The experiment in a line: inhibition of P. falciparum DHODH – biochemical, C-terminal His tag, absorbance 600 nm, primary screen (AID 1175).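 Further: recombinant parasite enzyme with a five histidine tag at its C terminus; test concentration not given here.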 The settings on record: PfDHODH enzyme, DCIP absorbance 600 nm; higher = more signal, called active from +8 up or from −8 down.
Chain of Dihydroorotate dehydrogenase (quinone), mitochondrial (Plasmodium falciparum (isolate 3D7)) (Q08210 whole entry, looked up): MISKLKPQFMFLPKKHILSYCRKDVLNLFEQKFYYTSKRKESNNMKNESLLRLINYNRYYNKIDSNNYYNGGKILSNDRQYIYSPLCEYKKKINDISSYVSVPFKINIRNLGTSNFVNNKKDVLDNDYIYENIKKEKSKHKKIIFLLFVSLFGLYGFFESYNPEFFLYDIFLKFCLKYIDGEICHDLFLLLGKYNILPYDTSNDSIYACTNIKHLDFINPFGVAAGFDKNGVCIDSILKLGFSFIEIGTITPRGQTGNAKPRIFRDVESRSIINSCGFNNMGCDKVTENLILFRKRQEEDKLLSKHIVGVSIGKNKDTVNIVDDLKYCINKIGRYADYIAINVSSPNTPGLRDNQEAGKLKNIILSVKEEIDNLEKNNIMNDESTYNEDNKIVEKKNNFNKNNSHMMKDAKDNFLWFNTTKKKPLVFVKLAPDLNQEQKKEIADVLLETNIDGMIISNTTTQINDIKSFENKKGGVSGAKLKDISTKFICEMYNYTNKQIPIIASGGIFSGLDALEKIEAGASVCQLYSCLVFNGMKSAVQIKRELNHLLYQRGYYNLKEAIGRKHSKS

Test [15] is described as follows: inhibition of PAO1 biofilm formation – strain PAO1, LB-PBS medium, absorbance 600 nm, primary screen (AID 1176). Further: test concentration not given here. The settings on record: P. aeruginosa PAO1 growth/biofilm, A600, 12 h; higher = more signal.
Test [16] in a line: growth modulation of vineyard yeast isolate – strain RM11-1a, OD600, basal, 24 h, primary screen (AID 1177).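 Further: cultures grown under basal conditions with no added stressor; test concentration not given here.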 To be noted: S. cerevisiae RM11-1a growth, OD600, 24 h; higher = more signal, called active from +8 up or from −8 down.
A short description of test [17]: growth of efflux-deficient E. coli DRC39 – strain DRC39, OD650, 24 h, E. coli filamentation inducers, primary screen (AID 1178).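 Further: growth measured as culture turbidity by optical density at 650 nm; test concentration not given here.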 The settings on record: E. coli DRC39 acrAB, higher = more signal, called active from +8 up or from −8 down.
Test [18] is described as follows: growth of efflux-deficient E. coli DRC39 – strain DRC39, OD650, 48 h, E. coli filamentation inducers, primary screen (AID 1179).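 Further: screen aims at cell division blockers that make cells filament.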 To be noted: E. coli DRC39 delta-acrAB growth, higher = more signal, called active from +8 up or from −8 down.
Test [19] is described as follows: viability profiling in RPMI8226 myeloma cells – cell-based, resazurin fluorescence, basal, 24 h, PK04 Diversity Set, profiling panel (AID 1180).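 Further: RPMI8826 multiple myeloma cell line at 5000 cells per well; test concentration not given here.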 The settings on record: higher = more signal.
Test [20] addresses E3 ubiquitin-protein ligase XIAP (Homo sapiens) (UniProt P98170). The experiment in a line: small molecules binding XIAP protein – biophysical, small-molecule microarray, fluorescence 635 nm, primary screen (AID 1181).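 Further: score merges 667 nm emission and signal to noise over triplicate slides.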 The settings on record: higher = more signal.

Chain of E3 ubiquitin-protein ligase XIAP (Homo sapiens) (P98170 whole entry, looked up): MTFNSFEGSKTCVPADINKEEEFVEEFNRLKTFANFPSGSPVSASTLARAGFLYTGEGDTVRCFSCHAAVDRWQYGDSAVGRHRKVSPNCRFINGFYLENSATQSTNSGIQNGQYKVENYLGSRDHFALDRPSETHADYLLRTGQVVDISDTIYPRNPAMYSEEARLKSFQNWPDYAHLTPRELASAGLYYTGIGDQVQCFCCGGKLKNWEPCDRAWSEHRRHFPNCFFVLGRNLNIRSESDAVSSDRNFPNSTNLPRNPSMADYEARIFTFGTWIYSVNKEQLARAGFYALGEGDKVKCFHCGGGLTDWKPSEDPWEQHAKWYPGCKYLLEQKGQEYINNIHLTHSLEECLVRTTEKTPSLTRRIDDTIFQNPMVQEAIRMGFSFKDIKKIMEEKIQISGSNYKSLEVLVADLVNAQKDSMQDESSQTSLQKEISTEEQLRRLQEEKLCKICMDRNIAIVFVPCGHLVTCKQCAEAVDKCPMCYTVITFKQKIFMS

Regarding `CC(c1ccccc1)C(O)C1C=CC2C(=O)NC(=O)C2N1Nc1ccccn1` (stereo not given), the z-score is 0.405 in test [1]; -0.309 in test [2]; 0.925 in [3]; -0.275 in test [4]; 0.291 in [5]; 0.0592 in test [6]. The z-score in test [7] is -0.739 (inactive); in [8], 0.568; in test [9] it was -0.533; in test [10], -0.81 (inactive); in test [11], -0.987; in test [12], 1.34 (inactive). The z-score in [13] was -0.757 (inactive); in test [15], 1.33 (inactive); in [16] it was 1.27 (inactive); in test [17] it was 0.15 (inactive); in test [18], 0.226 (inactive); in test [19], -0.806. The composite z-score is 0.865 (inactive) in test [14] and 0.0049 in test [20].

For `CCCCCN1CC=CC23O[C@@H]4/C=C\CCCOC(=O)C4[C@H]2C(=O)N(CCCCCCO)[C@@H]3C1=O` (stereo not given in full), the z-score in [1] was 1.26; in test [2], 2.1; in test [3], 1.54; in test [4] it was 1.37; in test [5], 1.97; in test [6], 0.482. In addition, the z-score in test [7] was -0.462 (inactive); in test [8], 0.521; in [9], -1.09; in test [10], 0.4 (inactive); in test [11], 0.239; in test [12], -2.73 (inactive). Moreover, the z-score in test [13] was 0.972 (inactive); in test [15] it was 1.45 (inactive); in [16], -3.12 (inactive); in test [17], 0.758 (inactive); in test [18], 0.868 (inactive); in [19], 1.42. The composite z-score in [14] was -2.25 (inactive); in [20], 0.147.

In the case of `O=C(CS)NCCCCCCNC(=O)[C@H]1C[C@H]2C(=O)NCC(=O)N2[C@H]1c1ccc(O)cc1`, the z-score is 0.324 in [1]; 0.277 in [2]; 0.555 in test [3]; -0.31 in [4]; 0.325 in test [5]; -0.32 in [6]. Besides, the z-score in test [7] was -0.607 (inactive); in [8], -0.645; in test [9] it was -0.459; in test [10], -0.27 (inactive); in [11], -0.0808; in [12], 0.309 (inactive). Besides, the z-score in test [13] was -0.722 (inactive); in test [15] it was 0.395 (inactive); in test [16], -0.14 (inactive); in [17] it was -0.389 (inactive); in test [18] it was -0.405 (inactive); in test [19] it was -0.521. Moreover, the results for the composite z-score in [14] and in [20] were -0.864 (inactive) and 0.102, respectively.

In the case of `CCOC(=O)C1=CC[C@@H](c2ccccc2)N(S(=O)(=O)c2ccc(C)cc2)[C@H]1C(=O)OCC`, the z-score in test [1] is -0.613; in test [2], -0.467; in test [3], -0.111; in test [4] it was 0.884; in [5] it was 0.0651; in test [6] it was 3. The z-score was 0.252 (inactive) in [7]; -0.619 in test [8]; -1.24 in test [9]; 0.706 (inactive) in test [10]; -0.0229 in test [11]; 1.45 (inactive) in test [12]. Further, the z-score in [13] is -0.424 (inactive); in test [15] it was -0.0196 (inactive); in [16], 0.482 (inactive); in test [17], -0.0018 (inactive); in test [18], 0.237 (inactive); in test [19], -0.904. Further, the composite z-score was -0.103 (inactive) in test [14] and -0.052 in test [20].

With `CCOC(=O)C[C@H]1[C@H](OC(=O)c2ccccc2-c2ccccc2)[C@@H](NC(=O)Cc2ccc(OC)cc2)c2cc(OCCCO)ccc2N1C(=O)c1ccccc1`, the z-score is 0.369 in test [1]; -0.8 in test [2]; 0.41 in [3]; -0.0609 in [4]; 0.0629 in test [5]; 0.915 in test [6]. The z-score in [7] is 0.0962 (inactive); in test [8], -0.0457; in [9], 0.213; in test [10], 0.407 (inactive); in [11], -0.532; in test [12] it was 0.728 (inactive). The z-score in [13] was -0.275 (inactive); in test [15], -0.0461 (inactive); in [16], 0.799 (inactive); in test [17] it was -0.672 (inactive); in [18] it was -0.79 (inactive); in test [19] it was -0.155. The composite z-score in [14] is 0.542 (inactive); in test [20] it was 0.123.

In the case of `Cc1cc(C)c(C(O)C2C=CC3C(=O)N(C)C(=O)C3N2Nc2ccccc2)c(C)c1` (stereo not given), the z-score in test [1] was -1.02; in test [2], -0.904; in test [3] it was -0.798; in [4] it was -0.305; in test [5], -0.681; in test [6] it was -1.73. The z-score was -1 (inactive) in [7]; -0.207 in [8]; 0.434 in test [9]; -0.551 (inactive) in test [10]; -1.03 in test [11]; -0.0657 (inactive) in [12]. In addition, the z-score is -1.1 (inactive) in test [13]; 0.944 (inactive) in test [15]; -0.362 (inactive) in test [16]; -0.709 (inactive) in test [17]; -0.456 (inactive) in test [18]; -1.46 in test [19]. For the same compound, the composite z-score in [14] is 0.0016 (inactive); in test [20] it was 0.372.

As to `COCCOC(=O)N1C(=O)[C@@]2(c3cc(C#CCC(C(=O)OC)C(=O)OC)ccc31)[C@H](C(=O)N1CCN(c3ncccn3)CC1)[C@H]1C(=O)O[C@H](c3ccccc3)[C@H](c3ccccc3)N1[C@@H]2c1ccc(OCCO)cc1`, the z-score in test [1] was 1.68; in test [2] it was 1.02; in test [3] it was 0.674; in test [4], 0.65; in [5], 1.21; in test [6], -0.656. Further, the z-score in test [7] is 1.86 (inactive); in test [8], -0.303; in [9] it was -1.16; in test [10], 0.665 (inactive); in test [11], 1.36; in test [12] it was 0.539 (inactive). Also, the z-score in test [13] is 0.724 (inactive); in test [15], 3.48 (inactive); in [16] it was 1.84 (inactive); in test [17], 0.272 (inactive); in test [18], 0.106 (inactive); in test [19] it was 1.32. The composite z-score in test [14] was -0.432 (inactive); in test [20] it was 0.0838.

For the compound `CC(C)(C)OC(=O)CC[C@]1(C(=O)N2CCCCC2)N=C(c2ccc(OCCCO)cc2)O[C@H]1c1ccccc1N=[N+]=[N-]`, the z-score in [1] is 1.12; in test [2], 0.768; in test [3], 0.63; in test [4], -2.03; in test [5], -0.99; in [6], 1.18. In addition, the z-score in test [7] is 1.92 (inactive); in test [8] it was -0.862; in test [9], -0.715; in test [10], -0.0762 (inactive); in test [11] it was 0.188; in [12] it was 0.367 (inactive). Moreover, the z-score in test [13] was -1.79 (inactive); in test [15], 0.466 (inactive); in test [16], 1.01 (inactive); in [17] it was 1.82 (inactive); in test [18], 1.04 (inactive); in test [19], -1.32. Further, the figures for the composite z-score in test [14] and in test [20] were 0.107 (inactive) and -0.0304, respectively.

In the case of `C=CCOC(=O)[C@H]1[C@@H]2C(=O)O[C@@H](c3ccccc3)[C@@H](c3ccccc3)N2[C@@H](c2ccc(OCCOC(=O)[C@@H]3C[C@@H]4C(=O)NCC(=O)N4[C@@H]3c3ccc(O)cc3)cc2)[C@]12C(=O)Nc1ccccc12`, the z-score in test [1] is 0.422; in test [2], 0.905; in [3], 1.49; in test [4], -0.459; in test [5], 0.776; in [6], -1.35. Further, the z-score in [7] was -0.577 (inactive); in test [8] it was -0.831; in test [9], -1.12; in test [10], 0.677 (inactive); in test [11], 0.558; in test [12], -0.0301 (inactive). For the same compound, the z-score in test [13] was 1.56 (inactive); in test [15] it was 2.05 (inactive); in [16], -1.38 (inactive); in test [17], 0.971 (inactive); in test [18] it was 1.61 (inactive); in test [19], 0.765. The composite z-score in test [14] is -0.803 (inactive); in test [20] it was -0.121.
